This passage reports growth results from PubChem BioAssay (NCI).

Some test systems named below: NCI-H23 lung; NCI-H226 lung; HOP-62 NSCLC; NCI-H460 lung; HOP-92 NSCLC; NCI-H522 lung; 786-0 renal; COLO 205 colon; K-562 leukemia; MDA-MB-231 breast; SF-268 CNS; SF-295 CNS; SF-539 CNS; UACC-257 melanoma; M14 melanoma; A549/ATCC NSCLC; DU-145 prostate; MALME-3M melanoma; RXF 393 renal.
Assay in all cases: NCI-60 one-dose screen, 48 h (100 = growth as untreated, 0 = no growth, -100 = all killed)
What all share (conditions): 10 µM

SMILES strings stand for the structures. This is part of a sample that, as a whole, favours compounds with a hit. Of some 83,000 tested, about 20% had one in any assay.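 Single-concentration screen, 48 h exposure, 96-well plates. Endpoint: percent growth. Below 10 = active.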 Unmarked numbers belong to inactive results. The source made the active and inactive calls.

`COc1ccc(C(=O)COc2cccc(/C=C3\Cc4ccccc4C3=O)c2)cc1`: the growth was 74.5% in the assay with NCI-H23 lung; 73.4% in the assay with NCI-H226 lung; 93.2% in the assay with HOP-62 NSCLC; 111% in the assay with NCI-H460 lung; 48.7% in the assay with HOP-92 NSCLC; 56.6% in the assay with NCI-H522 lung. The growth in the assay with 786-0 renal was 82.2%; in the assay with COLO 205 colon it was 124%; with K-562 leukemia, 80.5%; in the assay with MDA-MB-231 breast, 66.5%; in the assay on SF-268 CNS it was 77.2%; in the assay with SF-295 CNS, 87.1%. Moreover, the growth with SF-539 CNS is 75.9%; in the assay on UACC-257 melanoma, 83.5%; in the assay on M14 melanoma, 81.2%.
For the molecule `CC(C)=CCC/C(C)=C/CC/C(C)=C/CC/C=C(\C)CC/C=C(\C)CCC(=O)Nc1ccn(C2OC(CO)C(O)C2(F)F)c(=O)n1` (stereo not given), the growth in the assay with NCI-H23 lung is 25.3%; in the assay with NCI-H226 lung it was 50.3%; with HOP-62 NSCLC it was 11.1%; in the assay on NCI-H460 lung, 6.85% (active); in the assay on HOP-92 NSCLC, 10.2%; with NCI-H522 lung, 26.1%. The growth was -11.2% (active) in the assay on 786-0 renal; 43.5% in the assay with COLO 205 colon; 26.7% with K-562 leukemia; 65.2% with MDA-MB-231 breast; 19.9% with SF-268 CNS; -41.3% (active) in the assay on SF-295 CNS. Also, the growth with SF-539 CNS is -22.3% (active); in the assay with UACC-257 melanoma, 18.5%; in the assay with M14 melanoma it was 2.42% (active).
Regarding `COc1cc2cc(Oc3ccc(NC(=O)c4cc(C(F)(F)F)cc(C(F)(F)F)c4)cc3)c(C)nc2cc1OC`, the growth in the assay on NCI-H23 lung was 32.6%; in the assay with NCI-H226 lung, 53.6%; with HOP-62 NSCLC, 84.7%; in the assay with NCI-H460 lung, 26.9%; with NCI-H522 lung, 34%; in the assay with A549/ATCC NSCLC, 30.7%. Further, the growth in the assay with 786-0 renal was 64.5%; in the assay on COLO 205 colon, 51.7%; in the assay with DU-145 prostate, 60.4%; with K-562 leukemia, 23.3%; with MALME-3M melanoma it was 73.7%; in the assay with MDA-MB-231 breast, 59.2%. Besides, the growth was 56.8% in the assay on RXF 393 renal; 74.7% in the assay on SF-268 CNS; 6.46% (active) with SF-295 CNS; 75.2% in the assay on SF-539 CNS; 60.4% in the assay with UACC-257 melanoma; 61.6% with M14 melanoma.
Take `Cc1cc(=O)n2nnc3cc(Cl)c(Cl)cc3n12`: the growth was 95.6% in the assay on NCI-H23 lung; 112% in the assay with NCI-H226 lung; 111% with HOP-62 NSCLC; 113% in the assay on NCI-H460 lung; 101% in the assay on HOP-92 NSCLC; 53.9% in the assay with NCI-H522 lung. The growth in the assay with A549/ATCC NSCLC is 104%; with 786-0 renal, 108%; in the assay with COLO 205 colon, -63.7% (active); in the assay with DU-145 prostate, 105%; in the assay with MDA-MB-231 breast, 107%; in the assay with RXF 393 renal, 91.9%. Moreover, the growth with SF-268 CNS is 101%; with SF-295 CNS, 111%; in the assay on SF-539 CNS, 108%; in the assay on UACC-257 melanoma, 102%; in the assay on M14 melanoma, 96.9%.
Take `COc1cc(/C=C2\CCCC3C2=Nc2ccccc2NC3c2cc(OC)c(OC)c(OC)c2)cc(OC)c1OC` (stereo not given): the growth in the assay on NCI-H23 lung is 8.47% (active); with NCI-H226 lung, -38.4% (active); in the assay on HOP-62 NSCLC it was -3.43% (active); in the assay on NCI-H460 lung it was -12.2% (active); in the assay with NCI-H522 lung it was -6.47% (active); in the assay on A549/ATCC NSCLC, 5.87% (active). The growth was 1.85% (active) with 786-0 renal; 0.19% (active) with COLO 205 colon; 4.98% (active) with DU-145 prostate; 5.35% (active) with K-562 leukemia; -34.9% (active) in the assay with MALME-3M melanoma; 24.1% with MDA-MB-231 breast. The growth in the assay with RXF 393 renal was -49.6% (active); in the assay on SF-268 CNS, 26%; with SF-295 CNS, -10.8% (active); in the assay with SF-539 CNS, 35.2%; with UACC-257 melanoma, 16.3%; in the assay with M14 melanoma, -0.908% (active).
On to `CC(=O)C1N=NCC1c1ccccc1` (stereo not given), for which the growth with NCI-H23 lung was 106%; with NCI-H226 lung, 98%; in the assay with HOP-62 NSCLC, 112%; in the assay on NCI-H460 lung it was 98.8%; in the assay on HOP-92 NSCLC, 73.8%; with NCI-H522 lung, 88.5%. For the same molecule, the growth with 786-0 renal was 110%; in the assay on COLO 205 colon, 114%; with DU-145 prostate, 110%; in the assay on K-562 leukemia, 80.4%; in the assay on MALME-3M melanoma, 95.2%; with MDA-MB-231 breast, 97.9%. The growth with RXF 393 renal was 106%; with SF-268 CNS, 104%; in the assay on SF-295 CNS, 95.4%; in the assay with SF-539 CNS, 103%; in the assay with UACC-257 melanoma, 110%; with M14 melanoma it was 99.3%.
For the molecule `COc1ccc(Cl)cc1Nc1nc(C(F)(F)F)ccc1C(=O)N/N=C/c1ccc(Cl)cc1`, the growth in the assay with NCI-H23 lung was 64.1%; in the assay on NCI-H226 lung it was 52.1%; in the assay on HOP-62 NSCLC, 44.8%; in the assay on NCI-H460 lung, 26.9%; in the assay with HOP-92 NSCLC it was 25.7%; in the assay on NCI-H522 lung it was 31.6%. In addition, the growth with 786-0 renal was 13.6%; in the assay with COLO 205 colon it was 18%; with K-562 leukemia it was 28.6%; with MDA-MB-231 breast it was 30.5%; with SF-268 CNS it was 37.2%; in the assay on SF-295 CNS it was 18.5%. Also, the growth is 34% in the assay with SF-539 CNS, 43.3% in the assay on UACC-257 melanoma and 57.3% in the assay on M14 melanoma.
Regarding `Cc1ccc(C2NC(=S)N3C(c4ccc(C)cc4)NC(=S)N23)cc1` (stereo not given), the growth with NCI-H23 lung was 38.9%; in the assay on NCI-H226 lung, 63.1%; in the assay with HOP-62 NSCLC, -45.6% (active); in the assay with NCI-H460 lung it was 9.7% (active); in the assay on HOP-92 NSCLC it was -3.05% (active); with NCI-H522 lung, -39.2% (active). The growth is 32% in the assay on A549/ATCC NSCLC; 44% in the assay with COLO 205 colon; 18.7% in the assay on DU-145 prostate; 5.27% (active) with K-562 leukemia; 59.4% in the assay on MDA-MB-231 breast; 37.6% in the assay on SF-268 CNS. Moreover, the growth was 6.72% (active) in the assay on SF-295 CNS, 13.9% in the assay with SF-539 CNS, -22.5% (active) in the assay on UACC-257 melanoma and -26.5% (active) in the assay on M14 melanoma.
Regarding `CC(C)(O)CCl`, the growth was 109% in the assay with NCI-H23 lung; 96.7% with NCI-H226 lung; 107% with HOP-62 NSCLC; 102% in the assay on NCI-H460 lung; 114% in the assay on HOP-92 NSCLC; 98.4% in the assay with A549/ATCC NSCLC. Moreover, the growth in the assay with 786-0 renal is 114%; in the assay with COLO 205 colon, 126%; in the assay on DU-145 prostate it was 109%; in the assay with K-562 leukemia, 106%; with MALME-3M melanoma, 116%; with MDA-MB-231 breast, 99.8%. Further, the growth in the assay with RXF 393 renal was 117%; with SF-268 CNS, 111%; in the assay with SF-295 CNS, 97.9%; in the assay with SF-539 CNS, 99.8%; in the assay on UACC-257 melanoma it was 91.9%; in the assay on M14 melanoma it was 108%.
